# Out of some 39,000 compounds screened, about 1,500 (3.8%) were called active. The full list was thinned out, with actives kept by preference.
# Test system: HSkMC (human skeletal muscle cells)
# Assay: cytotoxicity call (relative viability < 0.9)
# Details: 10 µM
row,Structure (SMILES),cytotoxicity call
1,NNC(=O)c1cc2ccccc2[nH]1,inactive
2,C[C@@H]1CCCCO[C@@H](CN(C)Cc2ccc(C(=O)O)cc2)[C@@H](C)CN([C@@H](C)CO)C(=O)c2cc(NS(=O)(=O)c3cccs3)ccc2O1,inactive
3,CC(C)NC(=O)Nc1ccc2c(c1)CC(=O)N([C@@H](C)CO)C[C@H](C)[C@H](CN(C)C(=O)NC1CCCCC1)O2,inactive
4,C[C@@H]1CN([C@@H](C)CO)C(=O)c2cccc(NC(=O)Nc3ccc(C(F)(F)F)cc3)c2O[C@H]1CN(C)Cc1ccccc1,active
5,C[C@H]1CN([C@@H](C)CO)C(=O)c2cccc(NC(=O)Nc3ccc(C(F)(F)F)cc3)c2O[C@@H]1CN(C)Cc1ccc(Cl)c(Cl)c1,active
6,COc1ccc(NC(=O)Nc2ccc3c(c2)C(=O)N([C@H](C)CO)C[C@@H](C)[C@@H](CN(C)C(=O)Nc2cccc4ccccc24)O3)cc1,active
7,C[C@@H]1CN([C@@H](C)CO)C(=O)c2cc(NC(=O)Cc3ccccc3)ccc2O[C@@H](C)CCCCO[C@H]1CN(C)Cc1ccc(C(F)(F)F)cc1,inactive
8,C[C@H](CO)N1C[C@H](C)[C@@H](CN(C)Cc2ccc(-c3ccccc3)cc2)Oc2ccc(NC(=O)Nc3ccc(F)cc3)cc2C1=O,inactive
9,COCc1cn(CC[C@@H]2CC[C@@H](NC(=O)CCN3CCCCC3)[C@@H](CO)O2)nn1,inactive
10,C=CCOC(=O)[C@H]1[C@@H]2C(=O)O[C@@H](c3ccccc3)[C@@H](c3ccccc3)N2[C@@H](c2ccc(OCCOC(=O)[C@H]3C[C@H]4C(=O)N[C@@H](Cc5ccccc5)C(=O)N4[C@H]3c3cccc(OCCO)c3)cc2)[C@]12C(=O)Nc1ccc(I)cc12,inactive
11,COc1ccc([Si](C)(C)[C@H]2[C@H](CCO)O[C@@]3(C(=O)N(Cc4ccccc4)c4ccc(N(C=O)c5ccccc5)cc43)[C@@H]2C)cc1,inactive
12,C[C@H]1CN([C@@H](C)CO)C(=O)c2cccc(NC(=O)Nc3ccc(F)cc3)c2O[C@H]1CN(C)C(=O)Nc1cccc2ccccc12,inactive
13,C[C@H]1CN([C@@H](C)CO)S(=O)(=O)c2ccc(Br)cc2O[C@H]1CN(C)C(=O)CCN1CCCCC1,inactive
14,Cc1ncc([N+](=O)[O-])n1C,inactive
15,O=C(CCCCCNC(=O)OCc1ccc(CO[C@@H]2C[C@H](C3CCCCC3)C=C(C(=O)N3CCN(Cc4ccc5c(c4)OCO5)CC3)O2)cc1)NO,inactive
16,O=C([O-])C(O)C(O)C(O)C(O)CO.[Na+] (stereo not drawn),inactive
17,CC(C)OC(=O)c1nnc(N)[nH]1,inactive
18,C[C@@H]1CN([C@H](C)CO)C(=O)c2cc(NC(=O)c3ccccc3)ccc2O[C@@H](C)CCCCO[C@H]1CN(C)Cc1ccc(Cl)c(Cl)c1,inactive
19,C[C@H](CO)N1C[C@H](C)[C@@H](CN(C)C(=O)Nc2cccc3ccccc23)Oc2ccc(NC(=O)Nc3ccc4c(c3)OCO4)cc2C1=O,inactive
20,Cc1noc(C)c1S(=O)(=O)N(C)C[C@H]1OCCCC[C@H](C)Oc2ccc(NC(=O)Nc3ccccc3)cc2C(=O)N([C@H](C)CO)C[C@H]1C,inactive

row,Structure (SMILES),cytotoxicity call
1,CC(C)(C)[S@](=O)N1Cc2cc(C(=O)N[C@H]3CCN(Cc4ccccc4)C3)nc(-c3cccc(-c4cccnc4)c3)c2[C@@H]1CCO,inactive
2,COc1ccc(S(=O)(=O)Nc2ccc3c(c2)C(=O)N([C@@H](C)CO)C[C@H](C)[C@H](CN(C)S(C)(=O)=O)OCCCC[C@@H](C)O3)cc1,inactive
3,C[C@@H]1CCCCO[C@@H](CN(C)C(=O)Nc2ccc3c(c2)OCO3)[C@H](C)CN([C@H](C)CO)C(=O)c2cc(NC(=O)NC3CCCCC3)ccc2O1,inactive
4,COc1ccc(C#Cc2cnc3c(c2)C(=O)N([C@H](C)CO)C[C@@H](C)[C@@H](CN(C)C(=O)CC2CC2)O3)cc1,inactive
5,Cc1ccc(-c2ccc3c(c2)O[C@H](CN(C)C(=O)Nc2ccc(C(F)(F)F)cc2)[C@@H](C)CN([C@H](C)CO)S3(=O)=O)cc1,inactive
6,CC(C)NC(=O)N(C)C[C@H]1Oc2c(NC(=O)C3CCOCC3)cccc2C(=O)N([C@@H](C)CO)C[C@H]1C,inactive
7,C[C@H]1CN([C@@H](C)CO)S(=O)(=O)c2ccc(C3=CCCCC3)cc2O[C@H]1CN(C)S(=O)(=O)c1cn(C)cn1,inactive
8,COCC(=O)N1C[C@@H](C)[C@H](OC)CN(C)C(=O)c2ccc(NC(=O)c3ccc(F)cc3)cc2OC[C@@H]1C,inactive
9,C[C@H](CO)N1C[C@H](C)[C@@H](CN(C)Cc2ccncc2)Oc2ccc(NC(=O)Nc3ccc(C(F)(F)F)cc3)cc2CC1=O,active
10,O=C(C[C@H]1CC[C@@H]2[C@H](COC[C@H](O)CN2C(=O)Nc2cccc(Cl)c2)O1)NCCCN1CCOCC1,inactive
11,CCCN(C)C[C@H]1OCCCC[C@H](C)Oc2ccc(NS(=O)(=O)c3cn(C)cn3)cc2C(=O)N([C@H](C)CO)C[C@H]1C,inactive
12,C[C@@H]1CN([C@H](C)CO)C(=O)Cc2cc(NS(C)(=O)=O)ccc2O[C@@H]1CN(C)S(=O)(=O)c1ccc(F)cc1,inactive
13,C[C@H](CO)N1C[C@H](C)[C@@H](CN(C)Cc2ccc(Cl)c(Cl)c2)Oc2c(NC(=O)Nc3cccc4ccccc34)cccc2C1=O,active
14,COc1ccc(S(=O)(=O)Nc2ccc3c(c2)C(=O)N([C@H](C)CO)C[C@H](C)[C@H](CN(C)Cc2ccc(-c4ccccc4)cc2)O3)cc1,inactive
15,COc1cccc(OC)c1C(=O)O[C@H]1[C@@H]2OC(=O)[C@H](Cc3cccc(Br)c3)C/C=C/C[C@@H](Cc3cccc(Br)c3)C(=O)O[C@H]2[C@@H](OC)O[C@@H]1CO,inactive
16,C[C@H](CO)N1C[C@H](C)[C@@H](CN(C)Cc2ccc(C(F)(F)F)cc2)Oc2c(NC(=O)Nc3ccccc3)cccc2C1=O,inactive
17,Cc1cc(OCc2nnc(SC3CCCC3)n2-c2cccnc2)ccc1-c1ccc(S(C)(=O)=O)cc1,active
18,C[C@H](CO)N1C[C@H](C)[C@H](CN(C)S(=O)(=O)c2cn(C)cn2)Oc2cc(C#Cc3cccc(F)c3)ccc2S1(=O)=O,inactive
19,c1ccc(Nc2ncnc3cc(-c4ccccc4)sc23)cc1,inactive
20,C[C@H]1CN([C@@H](C)CO)C(=O)Cc2cc(NC(=O)CCCCCC(=O)Nc3ccccc3N)ccc2O[C@@H]1CN(C)Cc1ccc(C(F)(F)F)cc1,inactive

row,Structure (SMILES),cytotoxicity call
1,C[C@@H]1CCCCO[C@@H](CN(C)C(=O)c2ccccc2)[C@@H](C)CN([C@H](C)CO)C(=O)c2cc(NS(=O)(=O)c3ccc(Cl)cc3)ccc2O1,inactive
2,CO[C@H]1O[C@H](CO)[C@@H](OC(=O)Nc2ccccc2-c2ccccc2)[C@H](OC(=O)Nc2ccccc2-c2ccccc2)[C@@H]1OC(=O)Nc1ccccc1-c1ccccc1,inactive
3,C[C@@H]1CN([C@H](C)CO)C(=O)c2cc(NC(=O)Nc3ccc(F)cc3)ccc2O[C@@H](C)CCCCO[C@@H]1CN(C)CC1CCCCC1,active
4,COc1ccc(S(=O)(=O)Nc2ccc3c(c2)C(=O)N([C@H](C)CO)C[C@@H](C)[C@@H](CN(C)Cc2ccc(Cl)c(Cl)c2)OCCCC[C@H](C)O3)cc1,active
5,O=C(C[C@@H]1CC[C@@H]2[C@H](COC[C@@H](O)CN2S(=O)(=O)c2ccccc2)O1)NCc1ccc2c(c1)OCO2,inactive
6,CC(C)CC#Cc1cnc2c(c1)C(=O)N([C@H](C)CO)C[C@@H](C)[C@H](CN(C)C(=O)CCN1CCCCC1)O2,inactive
7,CO[C@@H]1[C@@H](OC(=O)c2ccc(C)[nH]2)[C@@H](O)[C@@H](Oc2ccc3c(c2C)OC(=O)[C@H](NC(=O)c2[nH]cc(CC(=O)Nc4cc5ccc(O[C@@H]6OC(C)(C)[C@H](OC)[C@@H](OC(=O)c7ccc(C)[nH]7)[C@H]6O)c(C)c5oc4=O)c2C)C3)CC1(C)C,active
8,C[C@H]1C(=O)C(=O)[C@@H]2O[C@@H]2C1=O,inactive
9,COc1ccc(S(=O)(=O)N(C)C[C@@H]2OCc3cn(nn3)CCCC(=O)N([C@H](C)CO)C[C@@H]2C)cc1,inactive
10,C[C@@H]1CN([C@@H](C)CO)C(=O)c2cc(NC(=O)Cc3cn(C)c4ccccc34)ccc2O[C@H]1CN(C)Cc1ccc(Oc2ccccc2)cc1,inactive
11,C[C@@H]1CN([C@H](C)CO)C(=O)Cc2cc(NC(=O)Cn3cnnn3)ccc2O[C@H]1CN(C)S(=O)(=O)c1cccs1,inactive
12,C[C@H](CO)N1C[C@H](C)[C@@H](CN(C)Cc2ccc(C(F)(F)F)cc2)Oc2c(NC(=O)Nc3ccc(F)cc3)cccc2C1=O,inactive
13,O=C(NCCCN1CCOCC1)[C@H]1[C@H](CO)[C@H]2Cn3c(cccc3=O)[C@@H]1N2C(=O)C1CCCCC1,inactive
14,Oc1c(Cl)cc(Cl)c2cccnc12,inactive
15,C=c1ccc(C)cc1=C1NN=C(NC(=O)c2ccc(S(=O)(=O)N(CCOC)CCOC)cc2)O1,active
16,COc1ccc(NC(=O)N(C)C[C@@H]2Oc3ccc(NC(=O)CCCCCC(=O)Nc4ccccc4N)cc3CC(=O)N([C@H](C)CO)C[C@H]2C)cc1,inactive
17,Clc1ccc(CSC(Cn2ccnc2)c2ccc(Cl)cc2Cl)cc1.O=[N+]([O-])O (stereo not drawn),active
18,N[C@@H]1CC[C@@H](c2ccc(Cl)c(Cl)c2)c2ccccc21,active
19,C[C@@H]1CN([C@@H](C)CO)C(=O)c2cc(NC(=O)Nc3ccc(C(F)(F)F)cc3)ccc2O[C@@H](C)CCCCO[C@H]1CN(C)S(=O)(=O)c1cn(C)cn1,inactive
